From PubChem BioAssay (Tox21)
Records with an inconclusive call do not appear. Where a call stands in place of a potency, no number is given. The source made the active and inactive calls. Unless noted, calls come from the whole dose curve.

Tests used:
[1] = Nuclear factor erythroid 2-related factor 2/antioxidant responsive element (Nrf2/ARE) small molecule agonists: qHTS cell viability counter screen in human keratinocytes (AID 1919968; active = well fitted curve in the direction sought with a large enough effect in the repeat runs; an effect the other way counts as inactive or inconclusive; note: nearly all actives have a fitted effect of over 55% in size; note: potency is the fitted concentration of half-maximal effect)
How it was run: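 Cells of the KeratinoSens line were plated at 1,500 per well and left for 5 h before compound transfer from DMSO stocks. After a 23 h incubation (37 C, 5% CO2), CellTiter-Fluor was added. Signal was taken as fluorescence intensity 1 h later.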

[2] = Nuclear factor erythroid 2-related factor 2/antioxidant responsive element (Nrf2/ARE) small molecule agonists: luciferase reporter gene qHTS assay in human keratinocytes (AID 1919969); note: nearly all actives have a fitted effect of over 35% in size; note: potency is the fitted concentration of half-maximal effect
[3] = molecular target: Gonadotropin-releasing hormone receptor (Homo sapiens) (UniProt P30968); experiment: Human gonadotropin-releasing hormone receptor (GnRHR) small molecule agonists, calcium flux assay in GnRHR-HEK293 cells (AID 1920063); note: nearly all actives have a fitted effect of over 35% in size
How it was run: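 Compounds dissolved in DMSO are pin-transferred onto dye-loaded GnRHR-HEK293 cells, which were seeded 18 h before at 37 C/5% CO2. Calcium signal is read as fluorescence intensity at 1 s intervals for 3 min.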

[4] = G protein-coupled receptor (GPCR) small molecule agonists, calcium flux assay: HEK293 wild type cell line counter screen (AID 1920065)
How it was run: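 Tox21 10K compounds, 15 concentrations each in triplicate, pin-transferred in DMSO onto dye-loaded cells; kinetic read at 480/540 nm for 3 min, 1 s intervals.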

[5] = p53 small molecule agonists, cell-based qHTS assay with human liver microsomes (AID 1963577);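 note: p53 response element beta-lactamase reporter cells with liver microsomes plus NADPH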
How it was run: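 With metabolic activation: human liver microsomes (0.5 mg/mL final) plus NADPH (0.5 mg/mL final) added alongside compounds to p53RE-bla cells; 16 h 37 C exposure; beta-lactamase read by LiveBLAzer fluorescence.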

[6] = p53 small molecule agonists, cell-based qHTS assay with rat liver microsomes (AID 1963578)
How it was run: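 Metabolic activation by rat liver microsomes and NADPH, each 0.5 mg/mL final, added right after compounds to p53RE-bla reporter cells (4,000/well, plated 5 h earlier). 16 h at 37 C, then LiveBLAzer substrate for 2 h at room temperature in the dark; fluorescence read-out.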

[7] = p53 small molecule agonists, cell-based qHTS assay with human liver microsomes: qHTS cell viability counter screen (AID 1963579); note: nearly all actives have a fitted effect of over 45% in size
How it was run: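 Metabolic activation used human liver microsomes and NADPH, both 0.5 mg/mL final, over 16 hours at 37 C on p53RE-bla cells (4,000/well). Cytotoxicity measured by CellTiter-Glo luminescence, 30 min at room temperature.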

[8] = p53 small molecule agonists, cell-based qHTS assay with rat liver microsomes: qHTS cell viability counter screen (AID 1963580); note: nearly all actives have a fitted effect of over 45% in size
How it was run: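 Counter screen for cytotoxicity under metabolic activation: rat liver microsomes and NADPH, 0.5 mg/mL final each, added with compounds to p53RE-bla HCT-116 cells; 16 h at 37 C, then ATP luminescence read.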

[9] = p53 small molecule agonists, cell-based qHTS assay: qHTS cell viability counter screen (AID 1963581); note: nearly all actives have a fitted effect of over 45% in size
How it was run: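 ATP content measured by luminescence in HCT-116 p53RE-bla cells treated 16 h at 37 C, same wells as the reporter screen.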

[10] = p53 small molecule agonists, cell-based qHTS assay (AID 1963582; active = well fitted activation curve with a large enough effect in the signal ratio in the repeat runs, not every such curve was filed as active; the % refers to the signal ratio)
How it was run: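 16 h compound exposure (37 C) of p53 response element–bla cells, preceded by 5 h recovery at 37 C/5% CO2; read-out via LiveBLAzer B/G FRET substrate, 2 h RT, fluorescence intensity.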

[11] = molecular target: Muscarinic acetylcholine receptor M1 (Homo sapiens) (UniProt P11229); experiment: Cholinergic receptor muscarinic 1 (CHRM1) small molecule antagonists, cell-based qHTS assay (AID 1963588); note: nearly all actives have a fitted effect of over 40% in size
How it was run: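 Compounds were tested at 15 concentrations in three independent runs. Dye-loaded CHRM1-CHO cells were exposed 5 min at room temperature before stimulation by acetylcholine added at 50nM. Intracellular calcium was read kinetically on FDSS for 3 min.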

[12] = molecular target: Muscarinic acetylcholine receptor M1 (Homo sapiens) (UniProt P11229); experiment: Cholinergic receptor muscarinic 1 (CHRM1) small molecule agonists, cell-based qHTS assay (AID 1963589); note: nearly all actives have a fitted effect of over 35% in size
How it was run: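 Homogeneous fluorescence calcium flux, agonist mode. Human M1-expressing CHO cells; compound dosed at 15 concentrations, three independent runs; signal sampled every 1 sec.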

[13] = cAMP Responsive Elements (CRE) small molecule agonists, cell-based qHTS assay (AID 1963590)
How it was run: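 HEK 293T cells stably bearing CRE-bla were plated at 2,000 cells per well and rested 18 h. Compounds, positive controls or DMSO were added for 3 h at 37 C. LiveBLAzer B/G substrate was then loaded for 2 h at room temperature.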

[14] = cAMP Responsive Elements (CRE) small molecule antagonists, cell-based qHTS assay (AID 1963591; active = well fitted inhibition curve with a large enough effect in the signal ratio in the repeat runs, not every such curve was filed as active; the % refers to the signal ratio)
How it was run: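 First, CRE-bla HEK293T cells settled 18 h at 37 C. Next, compound and 0.25 uM final NKH477 were applied for 3 h. Last, LiveBLAzer B/G substrate was loaded for 2 h at room temperature.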

[15] = molecular target: Beta-2 adrenergic receptor (Homo sapiens) (UniProt P07550); experiment: Adrenergic beta2 receptor (ADRB2) small molecule antagonists, cell-based qHTS assay (AID 1963592); note: series mostly up to about 92 µM; nearly all actives have a fitted effect of over 50% in size
How it was run: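 Assay format: CHO-ADRB2 cells, 18-20hr seeding at 37C/5% CO2, then compound plus 1nM isoproterenol agonist mix for 0.5hr RT. Homogeneous time-resolved fluorescence cAMP detection after 1hr, expressed as 665/615 nm ratio.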

[16] = molecular target: D(2) dopamine receptor (Homo sapiens) (UniProt P14416); experiment: Dopamine D2 receptor (DRD2) small molecule agonists, cell-based qHTS assay (AID 1963594); note: nearly all actives have a fitted effect of over 35% in size
How it was run: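 HEK293 cells stably expressing DRD2 were cultured 24 h at 37 C, then given Ro20-1724 (0.1 mM final) and compounds for 10 min at room temperature. NKH477 (200nM) was then added for 30 min. cAMP was read by HTRF.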

[17] = molecular target: 5-hydroxytryptamine receptor 2A (Homo sapiens) (UniProt P28223); experiment: 5-hydroxytryptamine receptor 2A (HTR2A) small molecule antagonists, cell-based qHTS assay (AID 1963586); note: nearly all actives have a fitted effect of over 45% in size
How it was run: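 CHO cells stably expressing human HTR2A were plated for 18 h at 37 C, then loaded with calcium dye for 1 h. Compounds were preincubated 5 min at room temperature before DOI (4 nM solution) was added. Kinetic fluorescence was read for 3 min.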

[18] = molecular target: 5-hydroxytryptamine receptor 2A (Homo sapiens) (UniProt P28223); experiment: 5-hydroxytryptamine receptor 2A (HTR2A) small molecule agonists, cell-based qHTS assay (AID 1963587); note: nearly all actives have a fitted effect of over 30% in size
How it was run: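 HTR2A-CHO cells, plated 18 h at 37 C/5% CO2, dye-loaded 1 h at 37 C; compounds in DMSO added by pin tool (agonist mode). Intracellular calcium flux read as kinetic fluorescence on FDSS over 2 min at 1 s intervals.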

[19] = molecular target: D(2) dopamine receptor (Homo sapiens) (UniProt P14416); experiment: Dopamine D2 receptor (DRD2) small molecule antagonists, cell-based qHTS assay (AID 1963595; active = well fitted inhibition curve with a large enough effect in the signal ratio in the repeat runs, with a control signal flat; the % refers to the signal ratio)
How it was run: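 HTRF cAMP read-out at 665 and 620 nm emission (340 nm excitation). Antagonist mode: compounds were tested against 12 nM quinpirole in DRD2-HEK293 cells, with 200 nM NKH477 raising cAMP and 0.1 mM Ro20-1724 blocking its breakdown.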

[20] = molecular target: KiSS-1 receptor (Homo sapiens) (UniProt Q969F8); experiment: Human kisspeptin (KISS1R) small molecule agonists, calcium flux assay in KISS1R-HEK293 cells (AID 1920064; active = well fitted curve in the direction sought with a large enough effect in the repeat runs; an effect the other way counts as inactive or inconclusive)
How it was run: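 Cell line: HEK293, stable human KISS1R. Dye loading 1 h at 37 C after 18 h culture. Read: kinetic fluorescence, 480/540 nm, 3 min at 1 s intervals.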

Chain of D(2) dopamine receptor (Homo sapiens) (P14416 whole entry, looked up): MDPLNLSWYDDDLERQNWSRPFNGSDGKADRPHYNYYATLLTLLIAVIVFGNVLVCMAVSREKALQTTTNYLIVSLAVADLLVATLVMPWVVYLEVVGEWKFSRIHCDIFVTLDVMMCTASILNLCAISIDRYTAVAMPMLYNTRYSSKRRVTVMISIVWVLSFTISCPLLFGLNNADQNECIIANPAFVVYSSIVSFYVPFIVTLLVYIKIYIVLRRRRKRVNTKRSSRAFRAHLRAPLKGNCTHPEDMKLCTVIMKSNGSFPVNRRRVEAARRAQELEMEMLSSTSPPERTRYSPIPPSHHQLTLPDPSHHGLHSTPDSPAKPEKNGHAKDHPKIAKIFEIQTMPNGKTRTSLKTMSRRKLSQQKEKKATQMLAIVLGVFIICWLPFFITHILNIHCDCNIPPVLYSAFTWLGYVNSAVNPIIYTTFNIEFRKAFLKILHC
Chain of Beta-2 adrenergic receptor (Homo sapiens) (P07550 whole entry, looked up): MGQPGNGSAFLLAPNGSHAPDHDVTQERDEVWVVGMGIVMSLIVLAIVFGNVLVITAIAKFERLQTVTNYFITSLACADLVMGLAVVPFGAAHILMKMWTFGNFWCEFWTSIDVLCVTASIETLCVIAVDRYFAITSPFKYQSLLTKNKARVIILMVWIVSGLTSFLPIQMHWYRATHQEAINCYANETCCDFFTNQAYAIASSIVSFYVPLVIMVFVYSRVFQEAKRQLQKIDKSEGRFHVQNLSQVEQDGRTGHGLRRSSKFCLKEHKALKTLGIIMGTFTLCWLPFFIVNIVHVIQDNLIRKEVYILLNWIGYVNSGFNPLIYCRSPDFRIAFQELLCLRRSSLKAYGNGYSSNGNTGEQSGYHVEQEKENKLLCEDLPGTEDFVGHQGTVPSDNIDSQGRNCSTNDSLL
Chain of Gonadotropin-releasing hormone receptor (Homo sapiens) (P30968 whole entry, looked up): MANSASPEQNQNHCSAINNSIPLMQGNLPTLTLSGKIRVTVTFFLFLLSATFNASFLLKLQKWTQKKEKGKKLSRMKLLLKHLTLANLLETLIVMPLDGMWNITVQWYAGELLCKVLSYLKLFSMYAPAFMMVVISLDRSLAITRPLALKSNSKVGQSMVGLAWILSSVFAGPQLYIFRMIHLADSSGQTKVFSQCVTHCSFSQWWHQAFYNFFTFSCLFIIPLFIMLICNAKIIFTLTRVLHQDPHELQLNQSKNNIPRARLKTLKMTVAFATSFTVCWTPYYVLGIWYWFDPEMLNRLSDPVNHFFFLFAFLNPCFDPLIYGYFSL
Chain of 5-hydroxytryptamine receptor 2A (Homo sapiens) (P28223 whole entry, looked up): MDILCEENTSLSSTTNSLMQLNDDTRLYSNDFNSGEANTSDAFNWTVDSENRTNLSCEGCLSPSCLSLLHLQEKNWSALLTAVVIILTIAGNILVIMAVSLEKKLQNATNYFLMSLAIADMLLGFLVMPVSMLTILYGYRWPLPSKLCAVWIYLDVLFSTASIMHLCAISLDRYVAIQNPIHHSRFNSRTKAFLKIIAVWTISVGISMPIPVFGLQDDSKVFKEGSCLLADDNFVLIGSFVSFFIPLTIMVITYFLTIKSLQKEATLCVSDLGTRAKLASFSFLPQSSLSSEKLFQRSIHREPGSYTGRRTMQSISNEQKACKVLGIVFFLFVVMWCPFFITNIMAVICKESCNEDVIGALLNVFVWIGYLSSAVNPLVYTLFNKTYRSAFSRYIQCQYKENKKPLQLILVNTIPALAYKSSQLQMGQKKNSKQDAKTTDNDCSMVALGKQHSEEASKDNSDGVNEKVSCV
Chain of Muscarinic acetylcholine receptor M1 (Homo sapiens) (P11229 whole entry, looked up): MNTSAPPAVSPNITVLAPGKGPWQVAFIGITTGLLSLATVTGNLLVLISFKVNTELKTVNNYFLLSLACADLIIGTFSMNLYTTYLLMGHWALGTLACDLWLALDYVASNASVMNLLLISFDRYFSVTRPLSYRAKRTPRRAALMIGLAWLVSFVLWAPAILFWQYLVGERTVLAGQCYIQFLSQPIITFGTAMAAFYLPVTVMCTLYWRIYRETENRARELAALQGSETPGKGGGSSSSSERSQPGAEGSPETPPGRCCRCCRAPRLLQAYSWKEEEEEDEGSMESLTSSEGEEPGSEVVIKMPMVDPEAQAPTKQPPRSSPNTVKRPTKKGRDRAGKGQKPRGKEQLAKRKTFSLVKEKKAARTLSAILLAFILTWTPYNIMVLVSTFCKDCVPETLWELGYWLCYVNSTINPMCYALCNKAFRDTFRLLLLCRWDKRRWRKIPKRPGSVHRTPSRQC
Chain of KiSS-1 receptor (Homo sapiens) (Q969F8 whole entry, looked up): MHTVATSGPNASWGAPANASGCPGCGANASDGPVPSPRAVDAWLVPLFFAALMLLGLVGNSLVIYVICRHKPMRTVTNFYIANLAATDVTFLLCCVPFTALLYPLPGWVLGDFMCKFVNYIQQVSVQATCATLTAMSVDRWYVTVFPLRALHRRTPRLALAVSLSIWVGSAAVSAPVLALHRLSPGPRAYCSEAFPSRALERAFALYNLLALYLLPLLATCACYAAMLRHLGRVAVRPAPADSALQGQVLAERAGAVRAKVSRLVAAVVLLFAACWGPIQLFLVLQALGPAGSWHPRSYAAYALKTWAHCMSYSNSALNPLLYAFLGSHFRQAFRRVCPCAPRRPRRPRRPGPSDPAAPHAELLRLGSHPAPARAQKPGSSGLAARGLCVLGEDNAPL

Row | Structure (SMILES) | Potency [1] | Potency [2] | Potency [3] | outcome [4] | Potency [5] | Potency [6] | Potency [7] | Potency [8] | Potency [9] | Potency [10] | Potency [11] | Potency [12] | Potency [13] | Potency [14] | Potency [15] | Potency [16] | Potency [17] | Potency [18] | Potency [19] | outcome [20]
1 | CN(C)CCCSc1ccccc1NC(=O)/C=C/c1ccccc1 | inactive | inactive | inactive | inactive | inactive | inactive | inactive | inactive | inactive | inactive | inactive | inactive | inactive | inactive | inactive | inactive |  |  |  | 
2 | FC(F)(F)C(F)(F)C(F)(F)C(F)(F)C(F)(F)C(F)(F)C(F)(F)C(F)(F)Br | inactive | inactive | inactive | inactive | inactive | inactive |  | inactive | inactive | inactive | inactive | inactive | inactive | inactive | inactive |  | inactive | inactive | inactive | 
3 | CC1(C)Cc2cccc(N)c2O1 | inactive | inactive | inactive | inactive | inactive | inactive | inactive | inactive |  |  | inactive | inactive | inactive | inactive | inactive | inactive | inactive | inactive |  | 
4 | CC(C)C[C@H](NC(=O)OCC1c2ccccc2-c2ccccc21)C(=O)O | inactive | 0.611 µM (active) | inactive | inactive | inactive | inactive | inactive | inactive | inactive |  | inactive | inactive |  |  | inactive | inactive |  | inactive | inactive | 
5 | Cc1ncc([N+](=O)[O-])n1CC(C)O (configuration not stated) | inactive | inactive | inactive | inactive | inactive | inactive | inactive |  | inactive | inactive |  |  | inactive | inactive | inactive |  |  |  | inactive | 
6 | CCOC(=O)[C@H](CCc1ccccc1)N[C@@H](C)C(=O)N1CCC[C@H]1C(=O)O | inactive | inactive | inactive | inactive | inactive | inactive | inactive | inactive | inactive | inactive |  |  | inactive | inactive | inactive | inactive |  |  | inactive | 
7 | C=CCSCC1Nc2cc(Cl)c(S(N)(=O)=O)cc2S(=O)(=O)N1 (configuration not stated) | inactive | inactive | inactive | inactive | inactive | inactive | inactive | inactive | inactive |  | inactive | inactive | inactive | inactive | inactive | inactive |  | inactive | inactive | 
8 | CN=C(NC#N)NCCSCc1csc(N=C(N)N)n1 | inactive | inactive | inactive | inactive | inactive | inactive |  | inactive | inactive | inactive | inactive |  | inactive | inactive | inactive |  | inactive | inactive |  | 
9 | CCN(O)CC | inactive | inactive | inactive | inactive | inactive | inactive | inactive | inactive | inactive | inactive | inactive | inactive | inactive | inactive | inactive | inactive |  |  |  | 
10 | O=[N+]([O-])c1cc(Cl)c(Cl)c(Cl)c1Cl | inactive | 48.4 µM (active) | inactive | inactive | inactive | inactive | inactive | inactive |  | inactive | inactive | inactive |  | inactive | inactive | inactive |  | inactive | inactive | 
11 | C[Si]1(C)O[Si](C)(C)O[Si](C)(C)O1 | inactive | inactive | inactive | inactive | inactive | inactive |  | inactive | inactive | inactive | inactive | inactive | inactive |  | inactive | inactive | inactive | inactive | inactive | 
12 | Cc1cccc(CN2CCN(C(c3ccccc3)c3ccc(Cl)cc3)CC2)c1 (configuration not stated) | 18.8 µM (active) | inactive | inactive | inactive | inactive | inactive |  | inactive | inactive |  | inactive | inactive | inactive | inactive | inactive |  |  | inactive | inactive | 
13 | CC(=O)Oc1ccc(C2(c3ccc(OC(C)=O)cc3)C(=O)Nc3ccccc32)cc1 | inactive | 0.266 µM (active) | inactive | inactive | inactive | inactive |  | inactive |  |  | inactive | inactive | inactive |  | inactive | inactive | inactive |  |  | 
14 | Nc1cccc(S(=O)(=O)c2cccc(N)c2)c1 | inactive | inactive | inactive | inactive | inactive | inactive | inactive | inactive | inactive |  | inactive | inactive | inactive |  | inactive | inactive |  | inactive | inactive | 
15 | Cc1cc(CCCOc2c(C)cc(-c3noc(C(F)(F)F)n3)cc2C)on1 | inactive | 11.9 µM (active) |  | inactive | inactive | inactive | inactive | inactive | inactive | inactive |  | inactive | inactive | inactive |  |  | inactive | inactive |  | inactive
